Experimental data published in PubChem BioAssay (NCATS).
Results filed as inconclusive are left out. Calls of active or inactive are those of the source. Unless noted, calls follow the shape of the dose curve; as a rule, active = well fitted curve in the direction sought with a large enough effect; inconclusive = small, poorly fitted or top-dose-only effect, or another doubt; inactive = no such curve, though single readings can be large; an effect the other way counts as inactive or inconclusive.

How the values were obtained:
[1] = qHTS to identify inhibitors of the type 1 interferon - major histocompatibility complex class I in skeletal muscle: primary screen against the NCATS Pharmaceutical Collection (AID 1347407);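 also: luminescence of HiBiT knocked into endogenous HLA-B as interferon-induced MHC class I level; % is scaled to controls: 0 for no effect and ±100 for the full control effect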
How it was run: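 HLA-B HiBiT myoblasts, dexamethasone-free growth medium + 4 ng/ml IFN-b; compounds pinned 1 h after seeding, […] from 46 uM; 24 h, 37 C, 5% CO2; lytic HiBiT detection, 10 min RT, luminescence.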

[2] = target: Protein phosphatase 1D (Homo sapiens) (UniProt O15297); assay: RapidFire Mass Spectrometry qHTS Assay for Modulators of WT P53-Induced Phosphatase 1 (WIP1) (AID 1347424);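 also: amount of dephosphorylated VEPPL-S-QETFS peptide product formed by WIP1; series mostly up to about 63 µM; plate controls were DMSO wells for no effect and GSK830371 inhibitor control at 10 µM for full effect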
Sequence of Protein phosphatase 1D (Homo sapiens) (O15297 whole entry, looked up): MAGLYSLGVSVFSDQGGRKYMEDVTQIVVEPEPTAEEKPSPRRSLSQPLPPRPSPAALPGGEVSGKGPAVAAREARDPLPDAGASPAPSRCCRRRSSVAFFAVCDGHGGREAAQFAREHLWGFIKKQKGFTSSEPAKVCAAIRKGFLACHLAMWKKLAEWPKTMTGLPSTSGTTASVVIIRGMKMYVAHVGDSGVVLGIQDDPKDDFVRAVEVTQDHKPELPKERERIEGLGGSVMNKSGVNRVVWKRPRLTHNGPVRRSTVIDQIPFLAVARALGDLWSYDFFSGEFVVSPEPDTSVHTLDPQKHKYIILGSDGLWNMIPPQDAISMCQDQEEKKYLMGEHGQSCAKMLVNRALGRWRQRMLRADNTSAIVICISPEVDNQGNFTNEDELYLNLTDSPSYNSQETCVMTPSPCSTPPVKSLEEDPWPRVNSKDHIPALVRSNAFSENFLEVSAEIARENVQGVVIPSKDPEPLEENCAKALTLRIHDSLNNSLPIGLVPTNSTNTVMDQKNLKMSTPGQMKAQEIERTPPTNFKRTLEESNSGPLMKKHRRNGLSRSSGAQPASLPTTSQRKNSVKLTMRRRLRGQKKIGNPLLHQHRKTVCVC
How it was run: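 WIP1 (10 nM final) was preincubated 1 h at room temperature with compounds in Tris-HCl pH 7.5, 30 mM MgCl2, TCEP, EGTA, BSA; 2 uM VEPPL-pS-QETFS phosphopeptide was added for 5 min, quenched with formic acid, and dephosphorylated product quantified by RapidFire MS.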

[3] = target: Protein phosphatase 1D (Homo sapiens) (UniProt O15297); assay: Rhodamine-PBP qHTS Assay for Modulators of WT P53-Induced Phosphatase 1 (WIP1) (AID 1347425); also: % of control where 0% means no effect
How it was run: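 5 nM WIP1 + 10 uM Rh-PBP, 50 mM Tris pH 7.5, 30 mM MgCl2, 1 mM TCEP, 0.1 mM EGTA, BSA; cpds pinned, 1 hr RT; + 10 uM phosphopeptide; fluorescence 1-min reads x 11 min; delta = f1 - f0.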

[4] = target: Calcium and integrin-binding protein 1 (Homo sapiens) (UniProt Q99828); assay: Primary qHTS for Identification of Calcium Integrin Binding Protein 1 (CIB1) Competitor (AID 1508620);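 also: GST tagged CIB1 binding a fluorescein labelled alphaIIb integrin peptide tracer; top concentration of the series differs between compounds; % is scaled to controls: 0 for no effect and ±100 for the full control effect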
Sequence of Calcium and integrin-binding protein 1 (Homo sapiens) (Q99828 whole entry, looked up): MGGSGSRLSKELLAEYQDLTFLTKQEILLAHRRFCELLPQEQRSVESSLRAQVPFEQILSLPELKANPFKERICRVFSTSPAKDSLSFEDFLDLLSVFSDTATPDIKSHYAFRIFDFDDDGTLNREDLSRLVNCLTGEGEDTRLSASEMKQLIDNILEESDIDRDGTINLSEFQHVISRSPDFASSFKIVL
How it was run: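 Fluorescence polarization competition: CIB1-GST (1 uM final) preincubated with compound 15 min at room temperature, then FITC-labeled alphaIIb peptide (100 nM final) added for another 15 min. Polarization read at Ex 480/Em 540.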

[5] = A High-Content qHTS Against Drug Library for the Identification of Small Molecules that Inhibit DYT1 Early Onset Primary Dystonia-Associated Cell Pathology (AID 1645839; calls by dose curve; also: series mostly up to about 46 µM)
How it was run: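 Readout: %pathology, the punctate EGFP-TorsinA distribution from imaging, as the primary channel and cell count as the toxicity counterscreen. HEK293 Flp-In cells expressing delE TorsinA were induced with tetracycline and treated with compound for 48 h.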

[6] = target: Cytochrome P450 2D6 (Homo sapiens) (UniProt P10635); assay: Cytochrome P450 family 2 subfamily D member 6 (CYP2D6) small molecule antagonists: luciferase biochemical (cell-free) qHTS assay (AID 1645840; active = well fitted curve in the direction sought with a large enough effect in the repeat runs; an effect the other way counts as inactive or inconclusive; also: nearly all actives have a fitted effect of over 55% in size; also: potency is read from the fitted curve at half-maximal effect)
Sequence of Cytochrome P450 2D6 (Homo sapiens) (P10635 whole entry, looked up): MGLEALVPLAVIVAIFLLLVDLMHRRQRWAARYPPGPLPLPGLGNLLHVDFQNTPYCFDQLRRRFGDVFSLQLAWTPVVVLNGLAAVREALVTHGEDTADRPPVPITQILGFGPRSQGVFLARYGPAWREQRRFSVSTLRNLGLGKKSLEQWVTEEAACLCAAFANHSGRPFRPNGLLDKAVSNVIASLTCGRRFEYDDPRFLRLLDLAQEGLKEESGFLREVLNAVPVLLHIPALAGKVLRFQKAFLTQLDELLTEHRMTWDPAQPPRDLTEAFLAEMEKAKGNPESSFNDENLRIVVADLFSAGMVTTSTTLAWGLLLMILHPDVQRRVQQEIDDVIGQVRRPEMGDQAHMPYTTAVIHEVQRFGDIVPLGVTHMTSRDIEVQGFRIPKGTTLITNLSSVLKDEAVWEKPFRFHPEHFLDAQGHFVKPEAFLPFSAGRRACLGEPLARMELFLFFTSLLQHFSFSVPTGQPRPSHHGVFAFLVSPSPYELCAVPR
How it was run: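 P450-Glo luminescent screen: recombinant CYP2D6 enzyme–proluciferin substrate mix preincubated with compound 10 min at room temperature, then NADPH regeneration added for 1 h at room temperature. Detection reagent added for 20 min; luciferin light read as relative luminescence units.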

[7] = Primary qHTS for small molecule stabilizers of the endoplasmic reticulum resident proteome: Secreted ER Calcium Modulated Protein (SERCaMP) assay (AID 1508630); also: % is scaled to controls: 0 for no effect and ±100 for the full control effect
How it was run: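 GLuc-SERCaMP-expressing SH-SY5Y cells, pretreated 16 h with compound, are challenged with thapsigargin to empty ER calcium stores; after 4 h, coelenterazine is added directly to the medium and luminescence is imaged.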

[8] = Primary qHTS for inhibitors of La Crosse Virus (LACV) - induced cell death in SH-SY5Y cells (AID 1508616);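 also: top concentration of the series differs between compounds; 0% = infected DMSO wells and 100% = uninfected DMSO wells; higher means more rescue of cells from virus-induced death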
How it was run: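 Luminescent ATP readout (ATPLite 1step, 5 min room temperature) measured rescue from LACV-induced death after 6 days of infection at 0.01 MOI; normalized to infected DMSO wells and uninfected DMSO wells.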

[9] = Counterscreen qHTS for small molecule stabilizers of the endoplasmic reticulum resident proteome: GLuc-NoTag assay (AID 1508627);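 also: SH-SY5Y cells given compound then 100 nM thapsigargin to empty ER calcium; series mostly up to about 76 µM; 0% = thapsigargin alone and -100% = DMSO vehicle control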
How it was run: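 SH-SY5Y cells stably expressing constitutively secreted GLuc (no SERCaMP tag) were pre-incubated 5 h, treated with compound for 19 h, then 100 nM thapsigargin for 4 h at 37C; medium GLuc read by coelenterazine luminescence.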

[10] = Confirmatory qHTS for small molecule stabilizers of the endoplasmic reticulum resident proteome: Secreted ER Calcium Modulated Protein (SERCaMP) assay (AID 1508628);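 also: SH-SY5Y cells given compound 16 h then thapsigargin 100 nM for 4 h; series mostly up to about 76 µM; % is scaled to controls: 0 for no effect and ±100 for the full control effect; nearly all actives have a fitted effect of over 40% in size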
How it was run: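 We seeded SH-SY5Y-GLuc-SERCaMP cells, added compounds (three concentrations in the primary run, eleven up to 76.6 uM in confirmation), incubated 16 h, depleted ER calcium with thapsigargin, and read luciferase 4 h later.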

[11] = Cell Viability qHTS for small molecule stabilizers of the endoplasmic reticulum resident proteome (AID 1508629); conditions: cell viability counter-screen, 100 nM thapsigargin for final 4 h;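 also: human SH-SY5Y neuroblastoma cells carrying the GLuc-SERCaMP reporter; compound exposure about 46 h in total before the viability read; % is scaled to controls: 0 for no effect and ±100 for the full control effect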

NS(=O)(=O)c1ccc(C(=O)O)cc1
inactive: outcome [1] | outcome [2] | outcome [3] | outcome [4] | Potency [5] | Potency [6]

CC(C)=CCC[C@@](C)(O)[C@H]1CC=C(C)CC1
inactive: outcome [1] | outcome [2] | outcome [3] | outcome [4] | outcome [7] | Potency [5]

C[N+]1(C)CCCC(OC(=O)C(O)(c2ccccc2)c2ccccc2)C1 (stereo unspecified)
active: Potency [6] 12.3 µM
inactive: outcome [1] | outcome [2] | outcome [3] | outcome [4] | Potency [5]

NC(=O)N[C@@H](CCC(=O)O)C(=O)O
inactive: outcome [1] | outcome [2] | outcome [3] | outcome [4] | Potency [5] | Potency [6]

O=C(NCCCN1CCOCC1)c1ccc(Cl)cc1
active: Potency [6] 2.72 µM
inactive: outcome [1] | outcome [2] | outcome [8] | outcome [4] | outcome [7] | Potency [5]

Cc1ccc(S(=O)(=O)NC(=O)NC2CCCCCCC2)cc1
inactive: outcome [1] | outcome [2] | outcome [3] | outcome [7] | Potency [5] | Potency [6]

CC(C)(C)NCC(O)COc1cccc2c1CCC(=O)N2 (stereo unspecified)
inactive: outcome [1] | outcome [2] | outcome [3] | outcome [4] | outcome [7] | Potency [5] | Potency [6]

O[C@@H]1CO[C@H]2[C@@H]1OC[C@@H]2O
inactive: outcome [1] | outcome [2] | outcome [3] | outcome [7] | Potency [5] | Potency [6]

Nc1ncnc(Nc2ccccc2)n1
inactive: outcome [1] | outcome [2] | outcome [3] | outcome [4] | outcome [7] | Potency [5] | Potency [6]

CCN(CC)C(=O)c1cccc(C)c1
inactive: outcome [1] | outcome [2] | outcome [3] | outcome [4] | outcome [9] | Potency [10] | max response [11] 12.2% | Potency [5] | Potency [6]

CC[N+](C)(CC)CCOC(=O)C1c2ccccc2Oc2ccccc21
active: Potency [6] 4.36 µM
inactive: outcome [1] | outcome [2] | outcome [3] | Potency [5]

CC(=O)OCC(=O)[C@@]1(O)CC[C@H]2[C@@H]3CCC4=CC(=O)C=C[C@]4(C)[C@@]3(F)[C@@H](O)C[C@@]21C
inactive: outcome [1] | outcome [2] | outcome [3] | outcome [4] | outcome [7] | Potency [5] | Potency [6]

O=S1(=O)OC(c2ccc(O)cc2)(c2ccc(O)cc2)c2ccccc21
inactive: outcome [1] | outcome [2] | outcome [3] | outcome [8] | Potency [5] | Potency [6]

O=C(O)CCC(=O)O
inactive: outcome [1] | outcome [2] | outcome [3] | Potency [5] | Potency [6]

CCN(CC)CCc1nc(-c2ccccc2)no1
inactive: outcome [1] | outcome [2] | outcome [3] | outcome [4] | outcome [7] | Potency [5] | Potency [6]

C[C@@H](c1ncncc1F)C(O)(Cn1cncn1)c1ccc(F)cc1F (stereo partly specified)
inactive: outcome [1] | outcome [2] | outcome [3] | outcome [7] | Potency [5] | Potency [6]

CC1(C)S[C@@H]2[C@H](NC(=O)C(C(=O)O)c3ccccc3)C(=O)N2[C@H]1C(=O)O (stereo partly specified)
inactive: outcome [1] | outcome [2] | outcome [3] | outcome [4] | Potency [5] | Potency [6]

COCC(=O)Nc1c(I)c(C(=O)NCC(O)CO)c(I)c(C(=O)N(C)CC(O)CO)c1I (stereo unspecified)
inactive: outcome [1] | outcome [2] | outcome [3] | outcome [4] | outcome [7] | Potency [5] | Potency [6]

C=CCNC(N)=S
inactive: outcome [1] | outcome [2] | outcome [3] | outcome [8] | Potency [5] | Potency [6]

CC(CN(C)C)C(C)(O)Cc1ccc(Cl)cc1 (stereo unspecified)
active: Potency [6] 12.3 µM
inactive: outcome [1] | outcome [2] | outcome [3] | outcome [4] | Potency [5]

Nc1ccc(S(=O)(=O)c2ccc(N)cc2)cc1
inactive: outcome [1] | outcome [2] | outcome [3] | outcome [8] | Potency [5] | Potency [6]

N[C@@H](Cc1ccc(O)cc1)C(=O)O
inactive: activity change, negative = inhibition [1] -1.9% [at 9.18 µM] | activity change, negative = inhibition [2] 3.61% [at 12.6 µM] | activity change, negative = inhibition [3] 8.22% [at 11.5 µM] | outcome [4] | % pathology change, negative = correction [5] -10.7% [at 9.22 µM]

Cc1ccc(C(C)C)c(O)c1
inactive: outcome [1] | outcome [2] | outcome [3] | outcome [4] | Potency [5] | Potency [6]

CCc1nnc(NS(=O)(=O)c2ccc(N)cc2)s1
inactive: outcome [1] | outcome [2] | outcome [3] | Potency [5] | Potency [6]

CC(C)CCOC(=O)c1ccc(N(C)C)cc1
inactive: outcome [1] | outcome [2] | outcome [3] | Potency [5] | Potency [6]

FC(F)(F)C(Cl)Br (stereo unspecified)
inactive: outcome [1] | outcome [2] | outcome [3] | outcome [4] | outcome [7] | Potency [5] | Potency [6]
